According to PubChem BioAssay AID651706 (NMMLSC, 2012):
Screen size: about 2,300 compounds; about 55 (2%) were called active.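 The calls were made as follows: active = share of green or green-and-red cells above 9 and 9% in run 1 or 4 and 3% in run 2; inactive = the rest, inconclusive results apart.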 Not all results are given here.

Assay: differentiation of ER-HoxA9 arrested myeloid cells – cell-based, GFP/Mac1 flow cytometry, cherry pick 01, confirmation (AID 651706);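 as to differentiation response: plate controls were double positive share in DMSO wells for no effect and share in positive control wells for full effect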;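 as to double positive cells: share of live cells carrying both lysozyme GFP and MAC1 staining after four days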
Settings: ER-HoxA9 myeloid progenitors, stronger effect = higher value; differentiation response: GFP/Mac1 double-positive flow; double positive cells: measured here: percent double positive cells

Structure (SMILES)	differentiation response	double positive cells [%]
CCCCSc1nc2c(c(=O)n1CC)SC(C)C2 (stereo not drawn)	1.7% (inactive)	0.9
CCOC(=O)c1c(-c2ccccc2)oc2ccc(OCC(=O)NN)cc12	2.65% (inactive)	0.85
Cc1ccc(C)c(S(=O)(=O)N2CCN(c3ncnc4sccc34)CC2)c1	5.55% (inactive)	0
COc1cccc(NC(=O)[C@H](Cc2c[nH]c3ccccc23)NC(=O)[C@@H]2Cc3ccccc3CN2)c1	5% (active)	4.8
O=C(CN1CCN(C2CCCCC2)CC1)Nc1ccccc1N1CCCCC1	1.2% (inactive)	0.65
N#CC1=C(N)Oc2c(sc3ccccc23)C1c1ccco1 (stereo not drawn)	50% (inactive)	25
O=C(CN(c1ccccc1)S(=O)(=O)c1ccc(Cl)cc1)Nc1ccccc1C(=O)N1CCCC1	2.2% (inactive)	1.4
COC(=O)CN(c1cccc(C(C)=O)c1)S(C)(=O)=O	2.05% (inactive)	1.5
CCN(CC)C(=O)CSC(Nc1cccc(F)c1)=C(C#N)C#N	13.7% (inactive)	0.9
Cc1ccc(OS(=O)Nc2cccc3nccnc23)cc1 (stereo not drawn)	1.6% (inactive)	0.85
Cc1ccc(C(=O)NC2CCCC(C)C2C)cc1S(=O)(=O)N1CCCCC1 (stereo not drawn)	4.6% (inactive)	3.95
CCOC(=O)CC(=O)CSc1nc(-c2ccccc2)cc(-c2ccc(Cl)cc2)c1C#N	1.35% (inactive)	1.15
COc1ccc(S(=O)(=O)N2CCC(C(=O)N3CCc4ccccc4C3)CC2)cc1OC	1% (inactive)	1
COc1cc(N=Cc2c(O)[nH]c3ccccc23)cc(OC)c1OC	0% (inactive)	0
Cc1cc(NC(=O)CSc2nc(C(C)C)nc3sc4c(c23)CCC(C)C4)no1 (stereo not drawn)	1.5% (inactive)	1.25
COCCCn1c(=O)/c(=C/c2ccccc2OC(C)C)s/c1=C(\C#N)C(=O)Nc1ccc(C(=O)O)cc1	3.5% (inactive)	1.7
Cc1cc(C)c(-c2csc(NC(=O)CCCc3nc4ccccc4c(=O)[nH]3)n2)c(C)c1	3.35% (inactive)	0
Cc1cc(C)n(C(=O)c2ccc(C)c(S(=O)(=O)N3CCOCC3)c2)n1	1.9% (inactive)	1.8
CCOC(=O)c1c(-c2ccc(C)cc2)csc1/N=C(\C)C1=C(O)c2ccccc2C1=O	12.2% (inactive)	3.3
CC(C)OC(=O)CN1C(=O)C(=O)c2ccccc21	2.4% (inactive)	0.55
COc1ccc(C2CC(c3cccc(OC)c3)=NN2c2ccc(S(N)(=O)=O)cc2)cc1 (stereo not drawn)	2.25% (inactive)	1.4
CCc1c(C)sc(NC(=O)c2cccs2)c1C(N)=O	7.25% (inactive)	5.9
CCCC(=O)Nc1c(O)c2ccccc2[nH]c1=O	1.45% (inactive)	1.1
C/C(=C\c1ccccc1)C1NC(=O)c2c(sc3c2CCCC3)N1 (stereo not drawn)	1.1% (inactive)	0.75
